From PubChem BioAssay
Active and inactive are the calls of the source.

What was measured:
[1] = anti-His antibody binders, primary screen, artefact control for SMM control protein annotation, biochemical, small-molecule microarray, 635 nm fluorescence (AID 1128); conditions: anti-His Alexa647 antibody binding, higher = more signal;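 also: score merges feature fluorescence with signal-to-noise for each printed compound spot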
[2] = system: Human papillomavirus type 1a E7 protein (residues 1-88); experiment: HPV1a E7 small-molecule binders, primary screen, biochemical, small-molecule microarray, residues 1-88, 635 nm (AID 1129); conditions: small-molecule microarray binding, fluorescence 635 nm; higher = more signal
[3] = molecular target: Focal adhesion kinase 1 (Homo sapiens) (UniProt Q05397); experiment: small-molecule microarray binders of FAK, primary screen, biochemical, 635/667 nm fluorescence, BSA, DTT (AID 1130); conditions: PTK2 binding, 635 nm fluorescence, higher = more signal;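 also: composite of spot emission at 667 nm and signal to noise over triplicate slides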
[4] = system: Fibrinogen (Alexa647-labelled); experiment: fibrinogen binders on compound microarrays, profiling panel, artefact control for SMM control-protein annotation, biochemical, small-molecule microarray, 635/667 nm fluorescence (AID 1131); conditions: fibrinogen-A647 binding fluorescence, higher = more signal;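 also: z-score merges 667 nm fluorescence with per-spot signal-to-noise over triplicate slides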
[5] = molecular target: Follistatin (Homo sapiens) (UniProt P19883); experiment: follistatin binders on small-molecule microarrays, primary screen, biochemical, small-molecule microarray, 635/667 nm fluorescence (AID 1132); conditions: FST binding, 635 nm fluorescence, higher = more signal
[6] = molecular target: Fibroblast growth factor 2 (Homo sapiens) (UniProt P09038); experiment: FGF2 binders on small-molecule microarrays, primary screen, biochemical, small-molecule microarray, 635/667 nm fluorescence (AID 1133); conditions: small-molecule microarray binding, FGF2, fluorescence 635/667; higher = more signal
[7] = mitochondrial membrane potential change in A549 cells, profiling panel, cell-based, JC-1 fluorescence, basal, 24 h, 100 nL (AID 1138); conditions: higher = more signal;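 also: A549 lung adenocarcinoma cells under basal conditions with no added stimulus; test concentration not given here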
Lefty1 = Lefty1 binders on small-molecule microarrays, primary screen, biochemical, small-molecule microarray, 635/667 nm fluorescence (AID 1139); conditions: small-molecule microarray binding, fluorescence 635/667; higher = more signal
[8] = system: wheat germ agglutinin (Triticum aestivum), Alexa647-labelled; experiment: wheat germ agglutinin binders on compound microarrays, profiling panel, artefact control for SMM control-protein annotation, biochemical, small-molecule microarray, 635/667 nm fluorescence (AID 1140); conditions: WGA-A647 binding, 635 nm fluorescence, higher = more signal;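 also: score merges 667 nm feature emission with signal to noise over triplicate slides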
[9] = molecular target: Luciferin 4-monooxygenase (Photinus pyralis) (UniProt P08659); experiment: firefly luciferase enzyme inhibitors, primary screen, biochemical, luminescence, purified enzyme, 2006 set (AID 1141); conditions: SteadyGlo luminescence, 30 min, higher = more signal, called active from +8 up or from −8 down;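 also: cell-free assay with purified firefly luciferase at 100 ng per well in PBS; test concentration not given here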
[10] = system: Wnt5a (protein binding on small-molecule microarray); experiment: Wnt5a binders on small-molecule microarray, primary screen, biophysical, 635/667 nm fluorescence (AID 1142); conditions: 635 nm fluorescence, higher = more signal;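 also: fluorescence read at 667 nm with signal to noise per printed feature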
[11] = cell viability in Huh7 cells, primary screen, cytotoxicity control for HCV replication inhibitor project, CellTiter-Glo luminescence, basal, 48 h (AID 1143); conditions: Huh7 HCV replicon, higher = more signal, called active from +8 up or from −8 down;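 also: Huh7 hepatoma cells carrying a hepatitis C replication reporter with no stimulus; test concentration not given here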
[12] = CREB reporter modulators without forskolin, primary screen, cell-based, PC12, CRE-LacZ reporter, unstimulated (AID 1145); conditions: no forskolin, luminescence, 4.5 h, higher = more signal, called active from +8 up or from −8 down
[13] = CREB reporter modulators under forskolin, primary screen, cell-based, PC12, CRE-LacZ reporter, forskolin-stimulated (AID 1146); conditions: luminescence, 4.5 h, higher = more signal, called active from +8 up or from −8 down;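 also: PC12 cells with 6xCRE LacZ reporter stimulated by forskolin 10 µM; beta-galactosidase reporter signal reflecting CREB driven transcription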
[14] = molecular target: Streptavidin (Streptomyces avidinii) (UniProt P22629); experiment: streptavidin binders on small-molecule microarray, primary screen, artefact control for SMM compound annotation, biophysical, 635/667 nm fluorescence (AID 1147); conditions: streptavidin binding, higher = more signal;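 also: signal reflects streptavidin binding to arrayed compounds as a control protein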
[15] = small-molecule binders of probe aInhba, primary screen, biochemical, small-molecule microarray, 635/667 nm fluorescence (AID 1148); conditions: higher = more signal;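 also: score merges 667nm spot fluorescence with signal-to-noise for antibody binding to printed compounds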
Torsin-1A (Homo sapiens) [16] = molecular target: Torsin-1A (Homo sapiens) (UniProt O14656); experiment: torsin A binders from cell lysate, primary screen, small-molecule microarray, wild-type, 635/667 nm (AID 1149); conditions: COS7 hTOR1A-WT lysate, 635 nm fluorescence, higher = more signal
Torsin-1A (Homo sapiens) [17] = molecular target: Torsin-1A (Homo sapiens) (UniProt O14656); experiment: small-molecule binders of mutant TOR1A in lysate, primary screen, cell lysate, small-molecule microarray, COS7 lysate, 635/667 nm fluorescence (AID 1150); conditions: COS7 hTOR1A mutant lysate, 635 nm fluorescence, higher = more signal;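 also: score pools 667 nm emission and signal to noise measuring lysate protein binding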
[18] = system: Sonic hedgehog protein (Shh); experiment: small-molecule binders of Shh protein, primary screen, biochemical, small-molecule microarray, 635/667 nm fluorescence (AID 1151); conditions: small-molecule microarray binding, 635 nm fluorescence; higher = more signal;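 also: Shh protein binding to compounds spotted on small-molecule microarray slides; score combines spot fluorescence intensity with signal-to-noise across triplicate slides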

Sequence of Luciferin 4-monooxygenase (Photinus pyralis) (P08659 whole entry, looked up): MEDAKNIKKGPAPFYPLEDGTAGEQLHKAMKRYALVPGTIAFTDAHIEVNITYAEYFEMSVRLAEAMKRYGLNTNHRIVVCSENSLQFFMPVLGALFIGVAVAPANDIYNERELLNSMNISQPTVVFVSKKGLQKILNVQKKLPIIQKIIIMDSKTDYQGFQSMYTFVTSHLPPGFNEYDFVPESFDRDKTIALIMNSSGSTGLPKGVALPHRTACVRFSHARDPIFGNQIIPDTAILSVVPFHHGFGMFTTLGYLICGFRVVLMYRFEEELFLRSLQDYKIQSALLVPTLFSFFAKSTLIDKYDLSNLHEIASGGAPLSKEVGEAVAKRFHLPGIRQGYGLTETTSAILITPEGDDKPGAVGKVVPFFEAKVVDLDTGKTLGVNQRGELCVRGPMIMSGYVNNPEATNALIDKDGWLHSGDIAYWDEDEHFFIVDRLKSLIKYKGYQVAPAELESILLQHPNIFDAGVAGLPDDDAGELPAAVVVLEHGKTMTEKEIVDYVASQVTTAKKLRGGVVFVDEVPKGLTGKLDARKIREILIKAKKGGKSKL
Sequence of Torsin-1A (Homo sapiens) (O14656 whole entry, looked up): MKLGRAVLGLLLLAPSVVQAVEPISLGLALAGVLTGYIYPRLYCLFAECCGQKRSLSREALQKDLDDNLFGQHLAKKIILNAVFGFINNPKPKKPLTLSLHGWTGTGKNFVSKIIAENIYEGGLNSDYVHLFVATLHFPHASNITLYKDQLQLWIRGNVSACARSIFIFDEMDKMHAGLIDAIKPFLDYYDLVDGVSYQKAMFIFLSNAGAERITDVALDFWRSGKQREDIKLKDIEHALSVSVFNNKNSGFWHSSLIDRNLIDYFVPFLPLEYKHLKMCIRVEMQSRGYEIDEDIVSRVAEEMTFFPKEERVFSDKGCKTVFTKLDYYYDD
Sequence of Fibroblast growth factor 2 (Homo sapiens) (P09038 whole entry, looked up): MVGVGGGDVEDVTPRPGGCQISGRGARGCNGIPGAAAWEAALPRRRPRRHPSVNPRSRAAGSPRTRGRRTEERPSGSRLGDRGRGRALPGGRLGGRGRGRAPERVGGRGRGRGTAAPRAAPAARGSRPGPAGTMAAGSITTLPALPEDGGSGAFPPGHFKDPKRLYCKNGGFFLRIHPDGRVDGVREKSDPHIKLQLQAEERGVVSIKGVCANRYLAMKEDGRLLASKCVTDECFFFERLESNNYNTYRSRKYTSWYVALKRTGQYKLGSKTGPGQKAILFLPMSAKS
Sequence of Focal adhesion kinase 1 (Homo sapiens) (Q05397 whole entry, looked up): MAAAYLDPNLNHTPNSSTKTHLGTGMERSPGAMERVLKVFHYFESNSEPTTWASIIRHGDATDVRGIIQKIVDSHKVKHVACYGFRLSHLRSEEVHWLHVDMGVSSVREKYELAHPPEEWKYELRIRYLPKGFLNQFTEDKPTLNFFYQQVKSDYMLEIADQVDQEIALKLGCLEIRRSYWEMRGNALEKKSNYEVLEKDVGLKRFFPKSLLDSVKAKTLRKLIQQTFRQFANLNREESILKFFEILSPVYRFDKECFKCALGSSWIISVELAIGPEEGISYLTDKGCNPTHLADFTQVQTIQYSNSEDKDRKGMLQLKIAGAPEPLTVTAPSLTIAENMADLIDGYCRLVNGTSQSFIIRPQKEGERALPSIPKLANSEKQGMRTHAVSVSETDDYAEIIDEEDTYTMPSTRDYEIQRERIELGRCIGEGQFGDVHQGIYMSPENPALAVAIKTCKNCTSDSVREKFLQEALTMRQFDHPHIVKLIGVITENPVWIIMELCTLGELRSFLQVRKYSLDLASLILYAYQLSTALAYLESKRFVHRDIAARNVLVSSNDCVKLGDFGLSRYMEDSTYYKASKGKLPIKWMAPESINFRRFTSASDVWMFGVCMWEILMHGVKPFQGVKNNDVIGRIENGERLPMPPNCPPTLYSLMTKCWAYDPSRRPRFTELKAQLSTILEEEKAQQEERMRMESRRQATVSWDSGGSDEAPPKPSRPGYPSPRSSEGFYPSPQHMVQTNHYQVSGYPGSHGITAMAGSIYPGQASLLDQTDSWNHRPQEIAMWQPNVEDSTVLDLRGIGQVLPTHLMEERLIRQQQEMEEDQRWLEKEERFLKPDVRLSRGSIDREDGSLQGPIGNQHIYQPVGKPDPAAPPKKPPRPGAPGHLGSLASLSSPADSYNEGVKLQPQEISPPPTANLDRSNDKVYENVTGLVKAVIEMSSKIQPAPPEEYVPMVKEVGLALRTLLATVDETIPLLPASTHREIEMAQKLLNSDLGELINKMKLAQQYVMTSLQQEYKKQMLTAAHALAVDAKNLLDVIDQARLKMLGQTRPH
Sequence of Follistatin (Homo sapiens) (P19883 whole entry, looked up): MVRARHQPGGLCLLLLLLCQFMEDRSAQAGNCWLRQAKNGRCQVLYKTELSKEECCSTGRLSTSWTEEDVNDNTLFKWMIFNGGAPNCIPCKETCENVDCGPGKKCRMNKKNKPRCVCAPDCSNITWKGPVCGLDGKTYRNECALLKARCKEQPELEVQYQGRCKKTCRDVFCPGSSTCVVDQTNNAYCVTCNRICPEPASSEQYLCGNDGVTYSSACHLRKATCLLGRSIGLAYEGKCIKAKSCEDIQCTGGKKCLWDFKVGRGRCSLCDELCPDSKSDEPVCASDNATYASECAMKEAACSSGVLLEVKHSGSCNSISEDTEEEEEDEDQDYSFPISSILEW
Sequence of Streptavidin (Streptomyces avidinii) (P22629 whole entry, looked up): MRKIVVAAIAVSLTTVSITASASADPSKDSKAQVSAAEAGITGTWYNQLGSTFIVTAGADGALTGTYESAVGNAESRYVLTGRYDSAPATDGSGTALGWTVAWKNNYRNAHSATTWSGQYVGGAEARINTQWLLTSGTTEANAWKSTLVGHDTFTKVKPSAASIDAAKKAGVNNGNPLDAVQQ

For `C=CC[C@]1(C(=O)NCC(O)CO)N=C(c2ccc(OCCCO)cc2)O[C@H]1c1ccccc1` (stereo not given in full), which composite z-score [1] is on record?
Its composite z-score is 0.307.

What about the composite z-score [2] of the same molecule?
The composite z-score was 0.904.

And the composite z-score [3]?
Its composite z-score is 0.12.

What about the composite z-score [4] of the same molecule?
Its composite z-score is 0.106.

And the composite z-score [5]?
Its composite z-score is -0.307.

And the composite z-score [6]?
The composite z-score was -0.651.

What about the z-score [7] of the same molecule?
The z-score was 0.985.

And the composite z-score (Lefty1)?
The composite z-score was -1.51.

What about the composite z-score [8] of the same molecule?
Its composite z-score is 0.587.

What about the z-score [9] of the same molecule?
Its z-score is -0.428 (inactive).

What about the composite z-score [10] of the same molecule?
The composite z-score was 0.621.

And the z-score [11]?
Its z-score is -0.371 (inactive).

What about the z-score [12] of the same molecule?
Its z-score is 1.37 (inactive).

What about the z-score [13] of the same molecule?
The z-score was -0.804 (inactive).

What about the composite z-score [14] of the same molecule?
The composite z-score was 0.0012.

And the composite z-score [15]?
Its composite z-score is -0.146.

And the composite z-score (Torsin-1A (Homo sapiens) [16])?
The composite z-score was 2.71.

And the composite z-score (Torsin-1A (Homo sapiens) [17])?
The composite z-score was 3.09.

And the composite z-score [18]?
The composite z-score was -0.559.

With `CCN1C(C)=C(C(=O)OC)[C@@H](c2ccccc2)N2C(=O)[C@@]3(C(=O)OC)O[C@@]12[C@@H]1C(=O)N(C)C(=O)[C@@H]13` as the molecule, how does the composite z-score [1] read?
Its composite z-score is 1.65.

What about the composite z-score [2] of the same molecule?
The composite z-score was 0.812.

And the composite z-score [3]?
Its composite z-score is -0.23.

What about the composite z-score [4] of the same molecule?
The composite z-score was 0.819.

And the composite z-score [5]?
Its composite z-score is 0.968.

And the composite z-score [6]?
The composite z-score was 0.916.

What about the z-score [7] of the same molecule?
Its z-score is 0.842.

And the composite z-score (Lefty1)?
The composite z-score was 0.819.

What about the composite z-score [8] of the same molecule?
Its composite z-score is 1.12.

And the z-score [9]?
The z-score was -0.701 (inactive).

And the composite z-score [10]?
The composite z-score was 0.601.

What about the z-score [11] of the same molecule?
The z-score was -0.674 (inactive).

And the z-score [12]?
Its z-score is 0.922 (inactive).

And the z-score [13]?
Its z-score is -1.21 (inactive).

And the composite z-score [14]?
Its composite z-score is 0.233.

And the composite z-score [15]?
Its composite z-score is -0.157.

What about the composite z-score (Torsin-1A (Homo sapiens) [16]) of the same molecule?
Its composite z-score is 0.587.

And the composite z-score (Torsin-1A (Homo sapiens) [17])?
The composite z-score was 0.368.

What about the composite z-score [18] of the same molecule?
The composite z-score was 0.971.

For `CCOC(=O)C[C@H]1[C@H](OC(=O)c2cc3ccccc3oc2=O)[C@@H](NC(=O)c2ccc3ccccc3c2)c2cc(OCCCO)ccc2N1C(=O)c1ccc2ccccc2n1`, which composite z-score [1] is on record?
The composite z-score was 0.322.

And the composite z-score [2]?
The composite z-score was 1.04.

What about the composite z-score [3] of the same molecule?
The composite z-score was 0.0147.

And the composite z-score [4]?
Its composite z-score is 0.973.

And the composite z-score [5]?
The composite z-score was 0.986.

What about the composite z-score [6] of the same molecule?
Its composite z-score is 0.927.

And the z-score [7]?
The z-score was 1.33.

What about the composite z-score (Lefty1) of the same molecule?
Its composite z-score is 0.488.

What about the composite z-score [8] of the same molecule?
Its composite z-score is 1.05.

What about the z-score [9] of the same molecule?
Its z-score is -0.233 (inactive).

What about the composite z-score [10] of the same molecule?
The composite z-score was 0.338.

What about the z-score [11] of the same molecule?
The z-score was -0.574 (inactive).

What about the z-score [12] of the same molecule?
Its z-score is 9.89 (active).

What about the z-score [13] of the same molecule?
Its z-score is -2.03 (inactive).

What about the composite z-score [14] of the same molecule?
Its composite z-score is 0.895.

What about the composite z-score [15] of the same molecule?
The composite z-score was 0.0497.

What about the composite z-score (Torsin-1A (Homo sapiens) [16]) of the same molecule?
Its composite z-score is 0.419.

What about the composite z-score (Torsin-1A (Homo sapiens) [17]) of the same molecule?
Its composite z-score is 0.268.

What about the composite z-score [18] of the same molecule?
The composite z-score was 0.43.

For `CC(C)N1CC=CC23O[C@@H]4/C=C\CCCOC(=O)C4[C@H]2C(=O)N(CCCCCO)[C@@H]3C1=O` (stereo not given in full), which composite z-score [1] is on record?
The composite z-score was -2.21.

What about the composite z-score [2] of the same molecule?
Its composite z-score is -1.79.

And the composite z-score [3]?
Its composite z-score is -0.925.

And the composite z-score [4]?
The composite z-score was -3.13.

What about the composite z-score [5] of the same molecule?
Its composite z-score is -1.15.

And the composite z-score [6]?
The composite z-score was -1.03.

And the z-score [7]?
Its z-score is 3.68.

And the composite z-score (Lefty1)?
Its composite z-score is -1.52.

And the composite z-score [8]?
The composite z-score was -1.78.

What about the z-score [9] of the same molecule?
The z-score was -1.32 (inactive).

And the composite z-score [10]?
Its composite z-score is -0.22.

What about the z-score [11] of the same molecule?
Its z-score is -0.143 (inactive).

And the z-score [12]?
The z-score was 0.0564 (inactive).

What about the z-score [13] of the same molecule?
The z-score was 0.392 (inactive).

What about the composite z-score [14] of the same molecule?
The composite z-score was -1.52.

What about the composite z-score [15] of the same molecule?
The composite z-score was -0.244.

What about the composite z-score (Torsin-1A (Homo sapiens) [16]) of the same molecule?
Its composite z-score is 1.5.

And the composite z-score (Torsin-1A (Homo sapiens) [17])?
Its composite z-score is 1.58.

And the composite z-score [18]?
Its composite z-score is -0.641.

Which results are given for `C=CCNC(=O)[C@H]1[C@@H]2C(=O)O[C@@H](c3ccccc3)[C@@H](c3ccccc3)N2[C@@H](c2ccccc2OCCO)[C@]12C(=O)N(C(=O)OCCOC)c1ccc(C#CCNC(N)=O)cc12`?
composite z-score [1]: 1.26; composite z-score [2]: 1.17; composite z-score [3]: 0.409; composite z-score [4]: 0.742; composite z-score [5]: 0.776; composite z-score [6]: 0.104; z-score [7]: 0.423; composite z-score (Lefty1): 0.629; composite z-score [8]: 1.11; z-score [9]: -0.963 (inactive); composite z-score [10]: -0.0103; z-score [11]: -1.76 (inactive); z-score [12]: -0.471 (inactive); z-score [13]: 0.948 (inactive); composite z-score [14]: 0.98; composite z-score [15]: 0.026; composite z-score (Torsin-1A (Homo sapiens) [16]): 0.661; composite z-score (Torsin-1A (Homo sapiens) [17]): 0.296; composite z-score [18]: 0.633
